High-throughput results deposited in PubChem by several laboratories.
PfHsp40 rescue: compounds rescuing yeast from Plasmodium falciparum HSP40 toxicity | S. cerevisiae expressing PfHsp40, growth rescue, ATP luminescence | actives 0.68% (n = 340,000) | growth rescue, % at 12.5 µM; in the data active = growth rescue above about 28%, passing the limit was not always enough;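 also: yeast W303a lacking pdr1 and pdr3 grown in galactose medium; growth measured after three days at 30 °C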
RN4220 kill: S. aureus RN4220 growth inhibition | AID 1259311 | inhibition, % (no concentration beside the values) | OD600, 16 h | actives 0.33% (n = 330,000); in the data active = inhibition above about 85%;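 also: plate controls were untreated cells for no effect and reference antibiotic for full effect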
Mtb hypoxia rep: reduces hypoxia-regulated biosensor signal in M. tuberculosis. AID 1159583. actives 0.1% (n = 300,000). M. tuberculosis hypoxia-regulated fluorescent reporter, fluorescence. fluorescence inhibition, % (concentration not given with the values); in the data active = fluorescence inhibition mostly above about 23%, no sharp cut-off; inactive = mostly below about 17%
ugtP null kill: kills S. aureus RN4220 lacking UgtP; S. aureus RN4220 ugtP deletion, OD600 growth, 16 h; growth inhibition, % (test concentration not listed); actives 0.54% (n = 330,000); in the data active = growth inhibition above about 68%;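 also: plate controls were untreated wells for no effect and antibiotic for full effect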
CCHF vOTU inh: blocks the CCHF virus ovarian tumor domain protease | CCHFV vOTU protease, Pep-AMC fluorescence | inhibition, % at 11.5 µM | actives 0.55% (n = 370,000); in the data active = inhibition above about 30%; also: 0% = vehicle wells with enzyme and 100% = no enzyme wells
Vc quorum ag: induces V. cholerae light production without autoinducers. V. cholerae BH1578 lux reporter, luminescence, 6 h. activation, % at 18.7 µM. actives 0.16% (n = 350,000); in the data active = activation mostly above about 9.7%, no sharp cut-off
Active calls of the source: *; i = inactive; x = not tested or not shown; + = active, no number. A selection: hits, their analogues and other compounds. The true share with any hit is near 1.7%.

SMILES | PfHsp40 rescue | RN4220 kill | Mtb hypoxia rep | ugtP null kill | CCHF vOTU inh | Vc quorum ag
Oc1ccccc1C=NNC(=S)Nc1ccc(F)cc1 | -2 | 1 | -9 | -31 | 3 | 0
O=C(O)CC1c2cc(C(F)(F)F)ccc2S(=O)(=O)N1C1CCN(Cc2ccccc2)CC1 (stereo not given) | x | 7 | 13 | 2 | x | x
CCOc1ccc2nc(N=Cc3c(C)[nH]n(-c4ccccc4)c3=O)sc2c1 | x | 1 | 4 | 8 | x | x
CCN(CC)CCCNc1nc2cc(OC)c(OC)cc2c2nc(-c3cccnc3)nn12 | -1 | 5 | 39* | 51 | -4 | -5
COC(=O)c1ccc2c(=O)n(-c3ccccc3F)c(=S)[nH]c2c1 | -1 | 88 | 14 | + | -7 | 0
Cc1ccc(NC(=O)C2C(c3ccccc3)C=CC(c3ccccc3)C2C(=O)O)cc1 (stereo not given) | 172* | -2 | x | 29 | 7 | i
CCCn1c(O)c(N=N)c2ccccc21 | 1 | 10 | -9 | 11 | 2 | +
Cc1nc(C(N)=NOC(=O)c2c(-c3ccccc3Cl)noc2C)cs1 | x | 2 | 10 | 1 | x | x
CC(NC(=O)CN1C(=O)NC2(CCCC2)C1=O)c1ccc(Cl)cc1Cl (stereo not given) | 61* | 0 | 7 | 0 | -6 | x
COc1ccc(Nc2nc(-c3ccccc3)nc3ccccc23)cc1 | 6 | 8 | 6 | 95* | -2 | i
Cc1cccc(OC(C)C(=O)NN=Cc2ccncc2)c1 (stereo not given) | x | 2 | 13 | 4 | x | x
CCN1C(=Cc2ccc3ccccc3[n+]2CC)Sc2cc(C)ccc21 | x | 101* | x | 100* | x | x
Nc1ccc(S(=O)(=O)c2cc(O)c3ccccc3c2O)cc1 | 1 | x | x | x | 71* | i
CCCCCCCCCCCC(=O)c1c(O)cccc1O | 165* | 100* | x | 100* | 23 | 0
O=C(O)c1ccc(/C=C/c2ccc3cccc(O)c3n2)cc1 | 0 | 7 | 13 | -3 | 16 | 1
O=C(CCCOc1ccc(Cl)cc1Cl)Nc1ccccc1C(=O)O | 0 | 25 | 34* | 23 | 3 | 0
CC(=O)NC(c1cccc([N+](=O)[O-])c1)c1ccc2cccnc2c1O (stereo not given) | 194* | x | x | x | 1 | -2
COc1ccc(Cn2c(SCc3cc(C)ccc3C)nc3cc(OC)c(OC)cc3c2=N)cc1 | 1 | 16 | x | -16 | -2 | 0
Cc1ccc(CN(C(=O)N2CCN(C)CC2)S(=O)(=O)c2ccc(C)cc2)cc1 | -1 | 2 | 12 | 2 | -1 | -1
C=CC[C@H](CC(=O)N(CCO)Cc1ccccc1)C(=O)N[C@H](COC(=O)[C@H](CC=C)CC(=O)OC(C)(C)C)Cc1c[nH]c2ccccc12 | 2 | 2 | 6 | -20 | 24 | i
O=C1c2ccccc2NC(c2ccc(Br)o2)N1O (stereo not given) | -1 | -7 | 2 | -11 | 4 | i
C=CCN1C(=O)C(Cc2ccc(OC)cc2)SC1=NN=Cc1ccco1 (stereo not given) | x | 2 | -7 | 10 | x | x
O=C1NC(=S)SC1=Cc1ccc(Cl)cc1 | -1 | 95* | -3 | 99* | 2 | i
Cc1ccc(S(=O)(=O)N2[C@@H](c3ccc(C#N)cc3)C(C(=O)O)=C[C@H]2CC2CCCC2)cc1 | 2 | 7 | -5 | -11 | 15 | -1
CCCCNc1c(-c2ccc(-c3cccc(Cl)c3)cc2)nc2ccccn12 | 207* | 1 | 3 | -35 | 9 | i
SMILES | PfHsp40 rescue | RN4220 kill | Mtb hypoxia rep | ugtP null kill | CCHF vOTU inh | Vc quorum ag
CCCn1c(=O)c(C(=O)NNS(=O)(=O)c2ccc(NC(=O)OC)cc2)c(O)c2ccccc21 | 1 | 97* | -1 | 97* | 2 | -3
CC(C)c1ccc(N(CC(=O)NN=Cc2ccc(OC3CSC3)cc2)S(=O)(=O)c2ccccc2)cc1 | x | 3 | 6 | 9 | x | x
CC1C/C(=C/c2cccs2)C(=O)/C(=C/c2cccs2)C1 (stereo not given) | -1 | -8 | 8 | 90* | 27 | 0
CCOc1ccccc1NC(=O)C(=O)C=C(O)c1cc(OC)ccc1OC | x | 12 | 4 | -2 | x | x
Cc1ccc2nc(-c3cccc(NS(C)(=O)=O)c3)cc(-c3ccccc3)c2c1 | 1 | -4 | 5 | 94* | 0 | 0
Cc1ccc(C(=O)NN=Cc2ccc([N+](=O)[O-])o2)cn1 | x | 56 | 9 | 69 | x | x
CC(C(=O)N1CCCCCC1)N(c1ccc(Cl)cc1)S(C)(=O)=O (stereo not given) | -3 | 3 | -7 | 15 | -1 | -1
CC(C)CC(=O)NC(=S)Nc1ccccc1C(F)(F)F | 1 | 1 | 3 | 71 | -7 | 4
CN1CCN(C2=C(NS(=O)(=O)c3ccccc3)C(=O)c3ccccc3C2=O)CC1 | 0 | 5 | 4 | 8 | x | -4
COC(=O)C1=C(C(=O)OC)C2N(C)c3ccccc3[C@@]23CC(CO)N(C(=O)C2CCC2)C3=N1 (stereo not given in full) | x | -2 | -1 | -14 | x | x
N#CC(C#N)=C1C=CC=CN1/C(=C\c1ccco1)C(=O)c1ccc(Cl)cc1 | 0 | 52 | 17 | 89* | 0 | -3
CN(C)CCN=Cc1c(O)n(Cc2ccc3c(c2)OCO3)c(=S)[nH]c1=O | 82* | 2 | 13 | 9 | -10 | -1
CC1CC(C)CN(C(=O)COC(=O)c2ccc[nH]c2=O)C1 (stereo not given) | 0 | 0 | x | 1 | 5 | 25*
O=C(NN=C/C=C\c1ccccc1[N+](=O)[O-])c1ccccn1 | x | 0 | -7 | 4 | x | x
Cc1nn(-c2nc3ccccc3[nH]2)c(N)c1-c1ccc(Cl)cc1 | 3 | 57 | 1 | 95* | x | i
Cc1ccc2cc(C3C(C#N)=C(N)Oc4c3ccc3cccnc43)c(=O)[nH]c2c1 (stereo not given) | 0 | 6 | 2 | 10 | x | 0
Cc1cc(C)n(N=Cc2ccc(O)cc2)c(=O)c1C#N | x | 4 | 12 | 10 | x | x
COc1cc2c(c(OC)c1OC)-c1ccc(O)c(=O)cc1[C@@H](NC(C)=O)CC2 | 325* | x | x | x | 12 | 0
CCOc1cc(C=NNC(=O)CSc2cccc3cccnc23)ccc1O | x | 0 | 10 | 2 | x | x
CCc1ccc(N2CC(C(=O)NN=Cc3cccc([N+](=O)[O-])c3)CC2=O)cc1 (stereo not given) | x | 2 | 4 | 4 | x | x
CCCC1CC(C(=O)NC(C(C)Cl)C2OC(SC)C(O)C(O)C2O)N(C)C1 (stereo not given) | 1 | 100* | 44* | 100* | 0 | -3
Cc1onc(-c2ccccc2Cl)c1C(=O)N1CCC(C(N)=O)CC1 | 3 | 8 | 3 | 8 | 21 | 0
CC=Cc1ccc(OCCCNCC(C)O)c(OC)c1 (stereo not given) | x | 2 | 9 | 8 | x | x
O=C1c2ccccc2-c2cccc(NS(=O)(=O)c3ccc(C(F)(F)F)cc3)c21 | -1 | 97* | 6 | 97* | 18 | 0
O=C(O)c1cccc(NN=C2c3ccccc3-c3ccccc32)c1 | 269* | 15 | -9 | 38 | 29 | i
COc1cnn(-c2ccccc2)c(=O)c1SCc1ccc(Cl)cc1Cl | 88* | -11 | 1 | 10 | 2 | 0
CCOc1ccc(CC(=O)Nc2nccs2)cc1OCC | 38* | x | x | x | -4 | i
CC(C)COc1ccc(Cc2cnc(N)nc2N)cc1 | 1 | 16 | 6 | 97* | 2 | i
CCCCCCn1c2c(c(=N)c3c1CCC3)CCC2 | 0 | 3 | 13 | 2 | 8 | i
